Inconclusive results are not listed. The source made the active and inactive calls. Unless noted, the call rests on the fitted dose curve; in most records, active means well fitted curve in the direction sought with a large enough effect in the repeat runs; inconclusive means weak or mixed curves; inactive means no such curve, though single readings can be large; an effect the other way counts as inactive or inconclusive.
Legend:
[1] = qHTS assay to identify small molecule agonists of H2AX (AID 1224845; active means well fitted activation curve with a large enough effect in the signal ratio in the repeat runs, not every such curve was filed as active; the % refers to the signal ratio)
Outline: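 Phospho-H2AX Ser139 measured by HTRF (ex 320 nm; em 665 and 620 nm) after 24 hr antibody incubation. Compounds, 15 concentrations, 0.76% DMSO, were applied to CHO-K1 cells for 3hr at 37C before lysis.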

[2] = qHTS assay to identify small molecule agonists of the hypoxia (HIF-1) signaling pathway (AID 1224846; active means well fitted activation curve with a large enough effect in the signal ratio in the repeat runs, not every such curve was filed as active; the % refers to the signal ratio)
Outline: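 In ME-180 cells bearing an HRE-bla construct, 17 h treatment with DMSO-dissolved compounds at 37C was followed by CCF4-AM loading to quantify reporter induction.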

[3] = qHTS assay to identify small molecule agonists of H2AX - cell viability counter screen (AID 1224847; calls by dose curve; further: top concentration of the series differs between compounds; nearly all actives have a fitted effect of over 30% in size)
Outline: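 Cytotoxicity counter screen in wild-type CHO-K1 cells: a 3 hr compound treatment at 37C across 15 concentrations, followed by CellTiter-Glo luminescence to gauge viable cells.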

[4] = qHTS assay to identify small molecule antagonists of the estrogen related receptor (ERR) signaling pathway from Tox21 library (AID 1224848); further: nearly all actives have a fitted effect of over 50% in size
Outline: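 ERR cell line, 2,000 cells/well. 6 h settle, then compound (DMSO) added; 18 h at 37 C; ONE-Glo luminescence after 30 min RT.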

[5] = qHTS assay to identify small molecule agonists of the estrogen related receptor (ERR) signaling pathway from Tox21 library (AID 1224849; calls by dose curve; further: nearly all actives have a fitted effect of over 15% in size); conditions: ERR reporter cell line, ONE-Glo luciferase, 18 h; at 92.4 µM (top of the series) unless noted
Outline: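 Reporter cells (ERR, NTP source) treated with Tox21 10K compounds 18 h, 37 C. Readout: ONE-Glo luminescence, 30 min RT.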

[6] = qHTS RealTime-Glo MT Cell Viability Assay in HepG2 cells - 24 hour (AID 1224867); further: nearly all actives have a fitted effect of over 50% in size
Outline: (§1)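 qHTS, HepG2, 600 cells/well, RealTime-Glo (NanoLuc + prosubstrate) added with cells; 5 h preincubation; DMSO compound addition; 37 C; luminescence at 0/8/16/24/32/40 h.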

[7] = qHTS RealTime-Glo MT Cell Viability Assay in HEK293 cells - 32 hour (AID 1224868); further: nearly all actives have a fitted effect of over 50% in size; further: potency means the concentration at half of the fitted maximal effect
Outline: (§2)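 Assay medium contained NanoLuc luciferase plus cell-permeant prosubstrate, added with HEK293 cells at 600 cells/well. After 5 h at 37 C/5% CO2 compounds were added; plates stayed at 37 C for 40 h with serial luminescence reads.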

[8] = A CellTox Green Cytotoxicity Assay to monitor cytotoxicity in HEK293 cells - 0 hour (AID 1224869); further: nearly all actives have a fitted effect of over 50% in size
Outline: (§3)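 Homogeneous no-lysis format: HEK293 cell suspension mixed with CellTox Green reagent, seeded, incubated 5 h at 37 C/5% CO2, then dosed by pintool with compound in DMSO.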

[9] = qHTS RealTime-Glo MT Cell Viability Assay in HepG2 cells - 40 hour (AID 1224870); further: nearly all actives have a fitted effect of over 50% in size
Outline: (§4)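 Real-time viability: cells seeded at 600 per well together with NanoLuc and cell-permeant prosubstrate, compounds added after 5 h incubation. Luminescence tracked at 0, 8, 16, 24, 32 and 40 h of exposure.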

[10] = A CellTox Green Cytotoxicity Assay to monitor cytotoxicity in HEK293 cells - 40 hour (AID 1224871); further: nearly all actives have a fitted effect of over 45% in size
Outline: as §3

[11] = qHTS RealTime-Glo MT Cell Viability Assay in HepG2 cells - 8 hour (AID 1224873); further: nearly all actives have a fitted effect of over 55% in size
Outline: as §4

[12] = qHTS RealTime-Glo MT Cell Viability Assay in HEK293 cells - 40 hour (AID 1224874); conditions: RealTime-Glo luminescence; max response: stronger effect = lower value; further: nearly all actives have a fitted effect of over 50% in size; further: potency means the concentration at half of the fitted maximal effect
Outline: (§5)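 Measured as luminescence from the same continuously cultured HEK293 wells at successive time points (0, 8, 16, 24, 32, 40 h) after compound addition. Reagent present from seeding; dosing at 5 h; incubation 37 C.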

[13] = A CellTox Green Cytotoxicity Assay to monitor cytotoxicity in HEK293 cells - 24 hour (AID 1224875); further: nearly all actives have a fitted effect of over 45% in size
Outline: as §3

[14] = A CellTox Green Cytotoxicity Assay to monitor cytotoxicity in HepG2 cells - 16 hour (AID 1224876); further: nearly all actives have a fitted effect of over 45% in size; further: potency means the concentration at half of the fitted maximal effect
Outline: (§6)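 Fluorescent DNA-binding dye, 600 HepG2 cells/well, 5 h preincubation then compound in DMSO; same plates read at 0–40 h, 37 C.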

[15] = qHTS RealTime-Glo MT Cell Viability Assay in HepG2 cells - 32 hour (AID 1224877); further: nearly all actives have a fitted effect of over 55% in size
Outline: as §1

[16] = A CellTox Green Cytotoxicity Assay to monitor cytotoxicity in HepG2 cells - 24 hour (AID 1224878); further: nearly all actives have a fitted effect of over 45% in size; further: potency means the concentration at half of the fitted maximal effect
Outline: as §6

[17] = A CellTox Green Cytotoxicity Assay to monitor cytotoxicity in HepG2 cells - 40 hour (AID 1224879); further: nearly all actives have a fitted effect of over 40% in size; further: potency means the concentration at half of the fitted maximal effect
Outline: as §6

[18] = qHTS RealTime-Glo MT Cell Viability Assay in HEK293 cells - 0 hour (AID 1224880); further: nearly all actives have a fitted effect of over 45% in size; further: potency means the concentration at half of the fitted maximal effect
Outline: as §5

[19] = A CellTox Green Cytotoxicity Assay to monitor cytotoxicity in HEK293 cells - 32 hour (AID 1224881); further: nearly all actives have a fitted effect of over 40% in size
Outline: as §3

[20] = qHTS RealTime-Glo MT Cell Viability Assay in HEK293 cells - 16 hour (AID 1224872)
Outline: as §2
On the % scale 0 is the no-effect control and ±100 the full control effect.

Cc1oc(=O)oc1COC(=O)[C@@H]1N2C(=O)[C@@H](NC(=O)[C@H](N)c3ccccc3)[C@H]2SC1(C)C
inactive: Potency [1] | outcome [2] | Potency [3] | Potency [4] | activity change, positive = activation [5] 1.21% [at 42.5 µM] | Potency [6] | Potency [7] | Potency [8] | Potency [9] | Potency [10] | Potency [11] | max response [12] 6.21% | Potency [13] | Potency [14] | Potency [15] | Potency [16] | Potency [17] | Potency [18] | Potency [19]

COc1cc(NS(=O)(=O)c2ccc(N)cc2)nc(C)n1
inactive: Potency [1] | outcome [2] | Potency [3] | Potency [4] | activity change, positive = activation [5] 5.82% [at 42.5 µM] | Potency [6] | Potency [7] | Potency [8] | Potency [9] | Potency [20] | Potency [11] | max response [12] 9.67% | Potency [14] | Potency [15] | Potency [16] | Potency [18] | Potency [19]

CCO[Si](C)(CCCOCC1CO1)OCC (stereo not given)
inactive: Potency [1] | outcome [2] | Potency [3] | Potency [4] | activity change, positive = activation [5] 0.152% | Potency [6] | Potency [7] | Potency [8] | Potency [9] | Potency [10] | Potency [20] | Potency [11] | max response [12] 13.3% | Potency [13] | Potency [14] | Potency [15] | Potency [16] | Potency [17] | Potency [18] | Potency [19]

O=C1c2ccccc2C(=O)c2c(O)ccc(O)c21
inactive: Potency [1] | outcome [2] | Potency [3] | Potency [4] | activity change, positive = activation [5] -2.45% | Potency [6] | Potency [7] | Potency [8] | Potency [9] | Potency [20] | Potency [11] | max response [12] 5.32% | Potency [15] | Potency [18]
active: Potency [14] 24.5 µM | Potency [16] 24.5 µM

CC(C)N=C=NC(C)C
inactive: Potency [1] | outcome [2] | Potency [3] | Potency [4] | activity change, positive = activation [5] 2.53% | Potency [6] | Potency [7] | Potency [8] | Potency [9] | Potency [10] | Potency [20] | Potency [11] | max response [12] 3.08% | Potency [13] | Potency [14] | Potency [15] | Potency [16] | Potency [17] | Potency [18] | Potency [19]

CCCCCCC(O)CCOC(C)=O (stereo not given)
inactive: Potency [1] | outcome [2] | Potency [3] | Potency [4] | activity change, positive = activation [5] -0.596% [at 240 µM] | Potency [6] | Potency [7] | Potency [8] | Potency [9] | Potency [10] | Potency [20] | Potency [11] | max response [12] 0.328% | Potency [13] | Potency [14] | Potency [15] | Potency [16] | Potency [17] | Potency [18] | Potency [19]

CCNc1nc(N)nc(Cl)n1
inactive: Potency [1] | outcome [2] | Potency [3] | Potency [4] | activity change, positive = activation [5] 3.57% | Potency [6] | Potency [7] | Potency [8] | Potency [9] | Potency [10] | Potency [20] | Potency [11] | max response [12] 9.34% | Potency [14] | Potency [15] | Potency [16] | Potency [17] | Potency [18] | Potency [19]

CCCOC(=O)c1c(Cl)c(Cl)c(Cl)c(Cl)c1C(=O)OCCC
inactive: Potency [1] | outcome [2] | Potency [3] | Potency [4] | activity change, positive = activation [5] 6.22% | Potency [6] | Potency [7] | Potency [8] | Potency [9] | Potency [10] | Potency [20] | Potency [11] | max response [12] 3.32% | Potency [14] | Potency [15] | Potency [16] | Potency [18] | Potency [19]

Nc1ccc(F)cc1
inactive: Potency [1] | outcome [2] | Potency [3] | Potency [4] | activity change, positive = activation [5] 0.224% | Potency [6] | Potency [7] | Potency [8] | Potency [9] | Potency [20] | Potency [11] | max response [12] 14.2% | Potency [13] | Potency [14] | Potency [15] | Potency [16] | Potency [17] | Potency [18] | Potency [19]

COC(=O)c1sccc1S(N)(=O)=O
inactive: Potency [1] | outcome [2] | Potency [3] | Potency [4] | activity change, positive = activation [5] 0.3% | Potency [6] | Potency [7] | Potency [8] | Potency [9] | Potency [20] | Potency [11] | max response [12] -18.1% | Potency [13] | Potency [14] | Potency [15] | Potency [16] | Potency [18] | Potency [19]

O=C(NS(=O)(=O)/C=C/c1ccccc1)c1ccc(F)cc1Cl
inactive: Potency [1] | outcome [2] | Potency [3] | Potency [4] | Potency [6] | Potency [8] | Potency [9] | Potency [10] | Potency [20] | Potency [11] | Potency [13] | Potency [15] | Potency [19]
active: Potency [17] 54.9 µM | Potency [18] 12.3 µM

CC(C)N(C)C
inactive: Potency [1] | outcome [2] | Potency [3] | Potency [6] | Potency [7] | Potency [8] | Potency [9] | Potency [10] | Potency [20] | Potency [11] | max response [12] 0.0453% | Potency [13] | Potency [14] | Potency [15] | Potency [16] | Potency [17] | Potency [18] | Potency [19]

SCCc1cnccn1
inactive: Potency [1] | outcome [2] | Potency [3] | activity change, positive = activation [5] -18.7% | Potency [6] | Potency [7] | Potency [8] | Potency [9] | Potency [10] | Potency [20] | Potency [11] | max response [12] 10.1% | Potency [13] | Potency [14] | Potency [15] | Potency [16] | Potency [17] | Potency [18] | Potency [19]

Cc1ccc2c(c1[N+](=O)[O-])C(=O)c1ccccc1C2=O
inactive: Potency [1] | outcome [2] | Potency [3] | Potency [4] | Potency [6] | Potency [8] | Potency [9] | Potency [10] | Potency [11] | Potency [13] | Potency [14] | Potency [15] | Potency [16] | Potency [17] | Potency [19]
active: Potency [7] 0.958 µM | Potency [12] 0.958 µM
